From PubChem BioAssay (NCATS) come the findings set out here.

Each structure is given as a SMILES string. Where “and” joins values, the source holds several entries; their conditions need not be identical. Equal entries are not always repeated. Inconclusive results are not listed. Where a call stands in place of a potency, no number is given. More than one record can exist for a structure, and the calls need not agree. Calls of active or inactive are those of the source. The call rests on the fitted dose curve; in most records, active means well fitted inhibition curve with a large enough effect; inconclusive means small, poorly fitted or top-dose-only effect; inactive means flat fitted curve, though single readings scatter.
Potency means the concentration at half of the fitted maximal effect.

The assay is described as follows: P-glycoprotein substrates identified in KB-8-5-11 adenocarcinoma cell line, qHTS therapeutic library screen (AID 1346987). Further: nearly all actives have a fitted effect of over 65% in size. The following applies: KB-8-5-11 (P-gp overexpressing) viability, CellTiter-Glo, 72 h; series mostly up to 44.5 µM. The procedure, abridged:
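KB-8-5-11, a colchicine-selected P-gp-overexpressing KB-3-1 subline, was grown without colchicine for the assay. Cells were seeded at 500 cells/well, dosed in concentration-response and incubated 72 h at 37 degree C, 5% CO2. Viability was read by CellTiter-Glo luminescence.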
(In general: qHTS replaces the single test concentration by a dilution series.)
For `O=c1c(O)c(-c2cc(O)c(O)c(O)c2)oc2cc(O)cc(O)c12`, the Potency result is “inactive”.
As for `CN(C)C(=O)[C@H](O)[C@H](Cc1ccccc1)NC(=O)c1cc2cc(Cl)ccc2[nH]1`, the Potency entry is “inactive”.
As to `Nc1ccn([C@@H]2O[C@H](CO)[C@@H](O)C2O)c(=O)n1` (some centres undefined), the Potency result is “inactive”.
`O=C(O)c1cccnc1Nc1cccc(C(F)(F)F)c1`: the Potency result was “inactive”.
For the compound `CNC[C@H](O)c1ccc(O)c(O)c1`, the Potency result was “inactive”.
With `OC(CN1CCN(c2cccc(Cl)c2)CC1)C(c1ccccc1)c1ccccc1` (centres undefined), the Potency result is “inactive”.
The same measure for `O=C(CCc1ccc(O)cc1)c1c(O)cc(O)cc1O`: “inactive”; for `O=C1NC(=O)C(c2ccccc2[N+](=O)[O-])=C1Nc1ccc(O)c(Cl)c1`: “inactive”; for `Cc1cc(O)c2c(c1)C(=O)c1cc(O)cc(O)c1C2=O`: “inactive”.
Next, `COc1cc2nc(N3CCN(C(=O)C4CCCO4)CC3)nc(N)c2cc1OC` (centres undefined): “inactive”.
For `C[C@@H](N)C1CCC(C(=O)Nc2ccncc2)CC1` (some centres undefined), the Potency result was “inactive”.
As for `CN(C)CCCC1(c2ccc(F)cc2)OCc2cc(C#N)ccc21` (centres undefined), the Potency entry was “inactive”.
For the compound `O=c1c(O)c(-c2ccc(O)cc2O)oc2cc(O)cc(O)c12`, the Potency result was “inactive”.
Next, `CCOC(=O)C1=C(O)C(=O)N(Cc2ccccc2)C1`: “inactive”.
`COc1cc2c(cc1OC)C1CC(=O)C(CC(C)C)CN1CC2` (centres undefined): the Potency result was “inactive”.
As for `Clc1ccc2c(N3CCN(CCCN4CCN(c5ccnc6cc(Cl)ccc56)CC4)CC3)ccnc2c1`, the Potency entry is “inactive”.
Turning to `CC(C)c1ccc2c(c1)c(SC(C)(C)C)c(CC(C)(C)C(=O)O)n2Cc1ccc(Cl)cc1`, the Potency entry was “inactive”.
With `NCCCCNCCCN`, the Potency entry was “inactive”.
With `NC(=NCc1ccccc1)NC(=O)c1nc(Cl)c(N)nc1N`, the Potency result was “inactive”.
Regarding `Oc1ccc2ccccc2c1SSc1c(O)ccc2ccccc12`, the Potency result is “inactive”.
Take `CC1(C)C(=O)N(CCN2CCC(C(=O)c3ccc(F)cc3)CC2)c2ccccc21`: the Potency entry was “inactive”.
As for `Cc1cccc(-c2[nH]ncc2-c2ccc3ncccc3n2)n1`, the Potency entry was “inactive”.
For the compound `O=C1c2c(O)cc(O)cc2OC(c2ccc(O)c(O)c2)C1O` (centres undefined), the Potency result is “inactive”.
Consider `c1cnc2cc3c(cc2n1)C1CNCC3C1`, for which the Potency entry is “inactive”.
`Cc1c(OCC(F)(F)F)ccnc1CS(=O)c1nc2ccccc2[nH]1` (centres undefined): the Potency result is “inactive”.
Turning to `O=c1cc(N2CCOCC2)oc2c(-c3ccccc3)cccc12`, the Potency was 5.9 µM (active) and 20 µM (active).
As to `CC1(C)NC(=O)N(c2ccc([N+](=O)[O-])c(C(F)(F)F)c2)C1=O`, the Potency was 13 µM (active) and inactive.
For `CC(=O)O[C@H]1C(=O)[C@@]2(C)C([C@H](OC(=O)c3ccccc3)[C@]3(O)C[C@H](OC(=O)[C@H](O)[C@@H](NC(=O)c4ccccc4)c4ccccc4)C(C)=C1C3(C)C)[C@]1(OC(C)=O)CO[C@@H]1C[C@@H]2O` (some centres undefined), the Potency is 209 nM (active) and 1.01 µM (active).
Take `Oc1ccc(-c2nc(-c3ccc(F)cc3)c(-c3ccncc3)[nH]2)cc1`: the Potency result is “inactive”.
The same measure for `C[C@H](Cc1ccc(O)c(O)c1)[C@@H](C)Cc1ccc(O)c(O)c1`: “inactive”; for `O=C1c2ccccc2-c2n[nH]c3cccc1c23`: 18.4 µM (active); for `O=C(c1ccccc1)c1ccc2n1CCC2C(=O)O` (centres undefined): “inactive”.
As for `COc1ccccc1N1CCN(CCN(C(=O)C2CCCCC2)c2ccccn2)CC1`, the Potency entry was “inactive”.
Take `COc1ccc2cc([C@H](C)C(=O)O)ccc2c1`: the Potency entry is “inactive”.
Next, `Nc1nc(OCc2ccccc2)c2[nH]cnc2n1`: “inactive”; `CCN(CC)C(=S)SSC(=S)N(CC)CC`: 41.8 nM (active) and inactive.
In the case of `O=c1ccc2ccc(O)c(O)c2o1`, the Potency entry is “inactive”.
As for `Cc1cccc(C#Cc2ccccc2)n1`, the Potency entry is “inactive”.
As to `CCOC(=O)C(C)Oc1cccc2c(=O)n(CC(=O)Nc3ccc4c(c3)OCCO4)ccc12` (centres undefined), the Potency result is “inactive”.
